# PubChem BioAssay AID1527 (The Scripps Research Institute Molecular Screening Center, 2009)
# In all, about 290,000 compounds went through this assay and about 2,600 (0.9%) were called active.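 How the source made its calls: active means inhibition above the mean of all tested compounds plus 3 SD, cutoff set per screening run (cut at about 7.5% in these data); inactive means the rest.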 Shown is part of a subset that was picked to be rich in actives.
# Test system: VIM-2 metallo-beta-lactamase (Pseudomonas aeruginosa)
# Experiment: VIM-2 metallo-beta-lactamase inhibitors, primary screen, biochemical, epi-absorbance readout, Pseudomonas aeruginosa enzyme (AID 1527);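 further: red hydrolysis product quenches plate fluorescence so inhibitors raise well fluorescence; 0% = enzyme with DMSO and 100% = DMSO without enzyme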
# Conditions: purified VIM-2, nitrocefin hydrolysis, epi-absorbance fluorescence; at 5.6 µM; active compounds read high
row,SMILES,inhibition
1,CCCCc1nc2cc(C(=O)NCCc3cnn(C)c3)ccc2o1,1.12% (inactive)
2,N#Cc1ccc(/C=C2\CCn3c2nc2cc(C(=O)O)ccc2c3=O)cc1,3.37% (inactive)
3,COc1ccc(C(=O)C2CCCN(C(=O)c3cc(C)on3)C2)cc1F (stereo unspecified),-2.54% (inactive)
4,COc1ccc(Br)cc1CN1CCN(C(=O)c2cccc(OC)c2OC)CC1,-0.04% (inactive)
5,COc1cc(CN2CCN(Cc3ccc(C)cc3)CC2)c([N+](=O)[O-])cc1OC,0.03% (inactive)
6,CCN(CC)CCCNC(=O)c1c(O)c2cc(F)cc3c2n(c1=O)C(C)CC3 (stereo unspecified),8.41% (active)
7,Cc1cccn2cc(-c3cccc(S(=O)(=O)N4CCCCC4)c3)nc12,-0.51% (inactive)
8,O=C(c1ccco1)N1CCN(C(=O)c2cc(-c3ccccc3F)no2)CC1,-2.41% (inactive)
9,Cc1ccc2c(=O)cc(C(=O)NCCc3ccc(S(N)(=O)=O)cc3)oc2c1C,5.69% (inactive)
10,CCc1nn(CC(=O)N2CCN(CC)CC2)c(=O)c2cccn12,-0.45% (inactive)
11,CC1CN(S(=O)(=O)c2ccc(C(=O)Nc3sccc3C(N)=O)cc2)CC(C)O1 (stereo unspecified),-1.24% (inactive)
12,COc1ccccc1NC(=O)C1CCN(C(=O)c2ccc(C(C)(C)C)cc2)CC1,-0.92% (inactive)
13,COc1ccc(CCNc2nc3ccc(C)cc3n3cnnc23)cc1OC,0.51% (inactive)
14,Cc1ccc2cc(/C=N/Nc3ccc(C(=O)O)cc3)c(Cl)nc2c1,1.26% (inactive)
15,CCOc1ccc(C)cc1S(=O)(=O)NC1CCCCCC1,-2.78% (inactive)
16,Cc1c(C)c2ccc(OCC(=O)N3CCN(c4cccc(Cl)c4)CC3)cc2oc1=O,-1.38% (inactive)
17,N=c1oc2ccccc2cc1C(=O)NCc1ccccc1,-0.7% (inactive)
18,COc1ccc(CCn2c(=N)c(C(=O)NCc3ccco3)cc3c(=O)n4cccc(C)c4nc32)cc1,-1.42% (inactive)
19,COc1ccccc1N1CCN(c2nc(C)cc(=O)[nH]2)CC1,-1.83% (inactive)
20,Cc1cc(Cl)c2oc(C(=O)NC(C)c3ccncn3)c(C)c2c1 (stereo unspecified),-1.68% (inactive)
21,COc1ccc(/C=N/N(C)C2=NS(=O)(=O)c3ccccc32)cc1OC,18.5% (active)
22,O=C(Oc1c(-c2ccco2)oc2ccccc2c1=O)c1cccnc1,0.08% (inactive)
23,O=C(Nc1ccc(N2CCOCC2)c(Cl)c1)c1ccc(S(=O)(=O)N2CCOCC2)cc1,-1.9% (inactive)
24,Nc1nnc2c(C(F)(F)F)nc3ccccc3n12,14.8% (active)
25,OC(CN1C2=NCCCN2c2ccccc21)c1ccc(Br)cc1 (stereo unspecified),-1.66% (inactive)
26,CCC(=C/c1sc2ccc3ccccc3c2[n+]1C)/C=C1\Sc2ccc3ccccc3c2N1C,18.2% (active)
